Our source for the fold change values is PubChem BioAssay AID1239 (SRMLSC, 2008).

Screen size: about 190,000 compounds; about 3,100 (1.6%) were called active. Shown is part of a subset that was picked to be rich in actives. A number with no mark means an inactive call. No stated cut-off is given here; in the data, active means fold change above about 3.3; inconclusive means no clear call, values can overlap the other calls; inactive means below that.

This experiment can be described thus: NF-kB upregulation, human neuronal cells – cell-based, HTS, primary screen (AID 1239). The conditions noted are these: NF-kB reporter expression, at 12.5 µM, hits give high values.
In the case of `O=C(O)Cc1sc(-c2ccccc2)nc1-c1cccs1`, the fold change is 1.28.

Regarding `Cc1nn(C)c(C)c1S(=O)(=O)N1CCC(CO)(Cc2ccc(Cl)cc2)CC1`, the fold change is 0.97.

For `NC(=O)Cc1ccc2sc(-c3ccccc3)nc2c1`, the fold change was 6.92 (active).

Take `O=C(c1ccc(N2CCOCC2)c([N+](=O)[O-])c1)N1CCN(S(=O)(=O)c2cccs2)CC1`: the fold change was 1.15.

As to `C=C1c2cc(CC)ccc2NC(=O)N1c1ccc(C)cc1`, the fold change is 1.19.

On to `O=C(O)/C=C/c1cn(Cc2ccccc2)nc1-c1cccs1`, for which the fold change was 1.06.

As to `CN1CCN(Cc2nc3c(c(=O)n(C)c(=O)n3C)n2Cc2cccc3ccccc23)CC1`, the fold change is 3.6 (active).

For the molecule `CSc1nc(N(C)NC(=O)c2cccc(C)c2)c2ccccc2n1`, the fold change was 3.68 (active).

`Cc1cc(Cl)ccc1OCCCC(=O)NCc1ccccn1`: the fold change was 1.09.

In the case of `O=C(CN1CCOCC1)Nc1ccc(NC(=O)CN2CCOCC2)c(Cl)c1`, the fold change is 1.01.

Regarding `O=C(CSc1nc2ccc(Nc3nc(N4CCOCC4)nc(N4CCOCC4)n3)cc2s1)NCc1ccco1`, the fold change was 1.02.

For `COc1ccc(CCNC(=O)CC2SC(=Nc3cc(C)cc(C)c3)NC2=O)cc1OC` (stereo unspecified), the fold change was 0.95.

For `COc1ccc(C(=O)NC2CCN(C(=S)Nc3ccccc3)CC2)cc1`, the fold change is 1.12.

Consider `CCN=c1sc(C(=O)Nc2ccccc2)c(C)n1CC`, for which the fold change is 1.3.

As for `O=C(c1cc(-c2cccs2)on1)N1CCCCC1`, the fold change is 5.06 (active).

As to `CC(C)OC(=O)CN1CCN(c2ccc(Cl)cc2)CC1`, the fold change was 1.18.

`CC(NCc1nc2ccccc2n1C)C12CC3CC(CC(C3)C1)C2` (stereo unspecified): the fold change is 0.85.

Take `Cc1cc(=O)n2[nH]c(-c3sccc3-n3c(C)ccc3C)cc2n1`: the fold change was 1.08.

As for `COc1ccc2oc(-c3cccc(NC(=O)CSc4ccc(Cl)cc4)c3)nc2c1`, the fold change is 5.09 (active).

Take `CCn1c(=S)[nH]c2sc3c(c2c1=O)CCCCC3`: the fold change was 1.2.

As to `CSc1ccccc1NC(=O)CN(C)CC(=O)Nc1ccc(Cl)cc1[N+](=O)[O-]`, the fold change was 1.29.

Regarding `O=c1oc2ccccc2cc1-c1cn(-c2ccccc2)c(=S)[nH]1`, the fold change is 0.83.

Take `CCOc1cccc(/C=N/N2C(=O)CSC2=S)c1O`: the fold change was 1.38.

Consider `CCSc1nnc(NC(=O)c2ccc(C)cc2)s1`, for which the fold change was 5.31 (active).

Consider `O=C(O)Cc1sc(-c2ccc(C(=O)O)cc2)nc1-c1ccccc1`, for which the fold change is 1.21.

Consider `COc1ccc(NC(=O)c2ccc(C#CC(C)(C)O)cc2)cc1`, for which the fold change was 1.35.

`Cc1ccccc1OCCC(=O)Nc1c(C)n(C)n(-c2ccccc2)c1=O`: the fold change is 0.99.

For `COc1ccc(NC(=O)Nc2ccc3nc(C)c(C)nc3c2)cc1`, the fold change was 0.77.

Regarding `CCN1C(=O)/C(=c2\s/c(=C3\Sc4ccccc4N3C)c(=O)n2C)N(C)C1=S`, the fold change is 1.16.

`O=C(Nc1nc2ccc(S(=O)(=O)N3CCCC3)cc2s1)C1CCCO1` (stereo unspecified): the fold change is 0.92.

Take `CC[n+]1c(C)n(-c2ccccc2)c2ccc(NC(C)=O)cc21`: the fold change is 0.85.

Regarding `CCc1ccc2c(c1)C1(NN=C(c3ccccc3)S1)C(=O)N2` (stereo unspecified), the fold change was 4.48 (active).

As to `CN(c1nc2ccccc2n2c(-c3ccco3)nnc12)S(=O)(=O)c1ccccc1`, the fold change was 0.98.

`CCc1cc2c(=O)c(-c3ccc(F)cc3)c(C(F)(F)F)oc2cc1OCC(=O)O`: the fold change is 1.1.

On to `O=C(NC(=S)Nc1cccc(-c2ccc(CO)o2)c1)c1cccs1`, for which the fold change was 10.1 (active).

On to `COc1ccc(/C=C2\CCc3ccccc3C2=O)c(OC)c1OC`, for which the fold change was 1.7.

In the case of `CCn1c(N)c(Br)c(=O)[nH]c1=O`, the fold change was 0.94.

Turning to `Cc1cccc(C)c1Nc1nnc(SCC(=O)Nc2sccc2C#N)s1`, the fold change is 1.08.

Consider `O=C(NCCOc1ccccc1)c1ccccc1`, for which the fold change is 4.39 (active).

Regarding `Cc1ccc(OCC(=O)NC(C)c2ccccc2)c([N+](=O)[O-])n1` (stereo unspecified), the fold change was 1.1.

As to `C/C(=N\OCC(=O)Nc1ccc(Br)cc1)c1cccs1`, the fold change is 1.23.

As to `CCSc1nnc(NC(=O)Cc2ccccc2OC)s1`, the fold change was 1.18.

Consider `S=c1[nH]nc(/C=C/c2ccccc2)o1`, for which the fold change is 1.12.

As to `COc1ccccc1C1C2=C(COC2=O)Nc2cc3c(cc21)OCO3` (stereo unspecified), the fold change is 1.19.

As to `COc1ccccc1-n1ccnc1SCC(=O)NC(C)(C)C`, the fold change was 1.09.

`CN(CCc1ccccn1)C(=O)CCC1CCCN(Cc2ccccc2OC(F)F)C1` (stereo unspecified): the fold change is 1.15.

Turning to `CC1CCCN(c2ccc(C(=O)NCCc3ccccc3)cn2)C1` (stereo unspecified), the fold change is 4.24 (active).

As for `O=C(Nc1ccn(Cc2ccccc2)n1)c1cccc(F)c1`, the fold change was 6.25 (active).

Take `OCCC1CN(Cc2ccc3nsnc3c2)CCN1C1CCCCC1` (stereo unspecified): the fold change is 0.99.

`COc1ccccc1-c1cc(C(=O)N2CCCCC2)no1`: the fold change was 6.86 (active).

Consider `CCCCCC(=O)Nc1ccc(C(=O)N/N=C/c2ccc([N+](=O)[O-])cc2)cc1`, for which the fold change is 1.05.

In the case of `O=C(NC(=S)Nc1ccc(NC(=O)c2cccs2)cc1)c1ccc([N+](=O)[O-])cc1`, the fold change was 1.11.

`CCN(CC(=O)NCc1cccs1)C(=O)c1ccccc1F`: the fold change was 1.01.

`Cc1cc(OCC(=O)NC2CCN(C)CC2)ccc1[N+](=O)[O-]`: the fold change was 0.99.

As for `CCc1cccc(NC(=O)CCNS(=O)(=O)c2cccc3nonc23)c1`, the fold change was 1.16.

Regarding `COCCSc1nnc(NC(=O)c2cc(OC)c(OC)cc2[N+](=O)[O-])s1`, the fold change was 1.11.

As to `O=S(=O)(c1cccs1)N1CCc2ccccc2C1`, the fold change was 1.07.

As to `CC1CN(CCOc2ccccc2[N+](=O)[O-])CC(C)O1` (stereo unspecified), the fold change was 1.22.

Take `COc1ccc(-c2nnc(SCC(=O)c3cccs3)o2)c(OC)c1`: the fold change is 5.16 (active).

On to `Cc1csc(NC(=O)CN2CCCCCC2)n1`, for which the fold change is 1.18.

Turning to `Nc1ccc(-c2nnc(-c3ccc(-c4ccccc4)cc3)o2)cc1`, the fold change was 1.31.

Turning to `Cc1cc(C)n(CCNCc2c(C(=O)N3C[C@@H](C)O[C@@H](C)C3)nc3ccc(Cl)cn23)n1`, the fold change is 0.98.

For the molecule `COc1ccc(-c2csc(Nc3ccc(O)cc3)n2)cc1`, the fold change was 8.49 (active).

For the molecule `O=C(NCc1ccccc1)[C@H]1C[C@@H]1[C@H](NP(=O)(c1ccccc1)c1ccccc1)c1ccccc1`, the fold change is 0.77.

For the molecule `COC(=O)C1=C(C)N(C)C(=O)NC1c1ccc([N+](=O)[O-])o1` (stereo unspecified), the fold change was 0.88.

In the case of `COc1cccc(C(=O)Nc2ccc(NC(=O)c3ccco3)cn2)c1`, the fold change is 1.03.
